The record followed here is ChEMBL document CHEMBL3433997, “St. Jude Leishmania screening dataset” (2016).

Common to all, as to assay type: functional
In test [1] the target is Solute carrier family 2, facilitated glucose transporter member 1 (Homo sapiens) (UniProt P11166). Kind of test: ST_JUDE_LEISH: Cytotoxicity at 2uM final concentration against transgenic Leishmania Mexicana promastigotes LmGLUT1 that are glucose transport deficient and complemented with the human glucose transporter GLUT1. Activity is measured by DNA content using SYBR green in vitro.

In test [2] the target is Hexose transporter 1 (Plasmodium falciparum) (UniProt O97467). Kind of test: ST_JUDE_LEISH: Cytotoxicity at 2uM final concentration against transgenic Leishmania Mexicana promastigotes LmPfHT that are glucose transport deficient and complemented with the Plasmodium falciparum hexose transporter. Activity is measured by DNA content using SYBR green in vitro.
The target of test [3] is Glucose transporter (Leishmania mexicana) (UniProt O61059). Kind of test: ST_JUDE_LEISH: Cytotoxicity at 2uM final concentration against transgenic Leishmania Mexicana promastigotes LmGT2 that are glucose transport deficient and complemented with the L. Mexicana glucose transporter 2. Activity is measured by DNA content using SYBR green in vitro.

Chain of Solute carrier family 2, facilitated glucose transporter member 1 (Homo sapiens) (P11166 whole entry): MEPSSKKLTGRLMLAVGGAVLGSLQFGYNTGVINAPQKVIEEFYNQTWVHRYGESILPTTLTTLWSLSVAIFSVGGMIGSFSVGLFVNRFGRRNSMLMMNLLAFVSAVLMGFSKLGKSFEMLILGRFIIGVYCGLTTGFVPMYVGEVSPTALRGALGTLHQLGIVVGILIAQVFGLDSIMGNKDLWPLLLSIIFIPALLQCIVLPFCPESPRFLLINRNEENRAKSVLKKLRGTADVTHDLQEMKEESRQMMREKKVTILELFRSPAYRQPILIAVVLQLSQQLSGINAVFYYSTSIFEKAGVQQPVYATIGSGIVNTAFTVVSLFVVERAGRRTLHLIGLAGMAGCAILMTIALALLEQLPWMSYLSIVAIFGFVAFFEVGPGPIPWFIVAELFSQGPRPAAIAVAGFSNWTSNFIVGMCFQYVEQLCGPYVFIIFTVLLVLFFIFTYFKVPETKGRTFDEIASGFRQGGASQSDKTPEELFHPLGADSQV

The inhibition is the change of the read-out against control, counted positive when it falls. On to `CS(=O)(=O)Nc1ccc2[nH]cc(C3CCN(CC4CCC(NC(=O)/C=C/c5ccc(Cl)c(Cl)c5)CC4)CC3)c2c1` (configuration not stated), for which the values for the inhibition in test [1], in test [2] and in test [3] were 0.82%, 6.93% and -0.55%, respectively.

Regarding `O=C(NC1CCC(CN2CCC(c3c[nH]c4ccccc34)CC2)CC1)c1cn(Cc2ccccc2)c2ccccc12` (configuration not stated), the inhibition in test [1] is 0.71%; in test [2], 1.32%; in test [3] it was -1.09%.

On to `CN(CC(=O)N1CCN(S(=O)(=O)c2cccc(Cl)c2)CC1CN1CCCC1)c1ccc(Cl)c(Cl)c1` (configuration not stated), for which the inhibition stood at 0.54% in test [1], 1.78% in test [2] and 2.07% in test [3].

For `C=C[C@H]1CN2CC[C@H]1C[C@H]2[C@H](O)c1cc(-c2ccc(Cl)cc2)nc2ccc(OC)cc12`, the inhibition came out at 1.16% in test [1], 1.72% in test [2] and 1.31% in test [3].

Consider `COc1cccc(CN2CCC(CCOC(c3ccccc3)c3ccccc3)CC2)c1O`, for which the figures for the inhibition in test [1], in test [2] and in test [3] were 2.87%, -0.08% and -0.42%, respectively.

On to `O=C(CNC1CCCCC1)c1ccc(O)c(O)c1`, for which the inhibition in test [1] came out at 75.2%; in test [2], 87.1%; in test [3], 77.4%.

On to `CC[C@H]1CN2CC[C@H]1C[C@H]2[C@H](O)c1cc(-c2ccc(F)cc2C)nc2ccc(OC)cc12`, for which the inhibition in test [1] was found to be 4.97%; in test [2] it was 1.01%; in test [3], 2.55%.

On to `OC1(c2ccc(Cl)c(C(F)(F)F)c2)CCN(CCOC2c3ccccc3CSc3ccc(Cl)cc32)CC1` (configuration not stated), for which the values for the inhibition in test [1], in test [2] and in test [3] were 2.52%, 1.04% and 2.27%, respectively.

Turning to `Fc1ccc2[nH]cc(CCN3CCC(CNCc4ccccc4)CC3)c2c1`, the figures for the inhibition in test [1], in test [2] and in test [3] were 6.4%, 5.46% and 1.2%, respectively.
